The values that follow come from PubChem BioAssay AID488847 (NMMLSC, 2010).

About 1,900 (0.58%) of roughly 330,000 compounds were called active.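 The calls were made as follows: active = inhibition of aptamer binding above 40%, roughly 3 SD of noise, on plates passing a quality check; inactive = the rest.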 The entries come from a sample that favours actives as a whole.

The target of this experiment is Beta-adrenergic receptor kinase 1 (Homo sapiens) (UniProt P25098). Briefly: compounds blocking aptamer binding on GRK2 – biochemical, human GRK2, bead flow cytometry, HTS, primary screen (AID 488847).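 Also: median bead fluorescence of bound FAM aptamer so fluorescent compounds give negative values.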 To be noted: FAM-aptamer displacement from GRK2, at 10 µM, active compounds read high. A general note: A flow cytometer gives signals particle by particle.
Chain of Beta-adrenergic receptor kinase 1 (Homo sapiens) (P25098 whole entry, looked up): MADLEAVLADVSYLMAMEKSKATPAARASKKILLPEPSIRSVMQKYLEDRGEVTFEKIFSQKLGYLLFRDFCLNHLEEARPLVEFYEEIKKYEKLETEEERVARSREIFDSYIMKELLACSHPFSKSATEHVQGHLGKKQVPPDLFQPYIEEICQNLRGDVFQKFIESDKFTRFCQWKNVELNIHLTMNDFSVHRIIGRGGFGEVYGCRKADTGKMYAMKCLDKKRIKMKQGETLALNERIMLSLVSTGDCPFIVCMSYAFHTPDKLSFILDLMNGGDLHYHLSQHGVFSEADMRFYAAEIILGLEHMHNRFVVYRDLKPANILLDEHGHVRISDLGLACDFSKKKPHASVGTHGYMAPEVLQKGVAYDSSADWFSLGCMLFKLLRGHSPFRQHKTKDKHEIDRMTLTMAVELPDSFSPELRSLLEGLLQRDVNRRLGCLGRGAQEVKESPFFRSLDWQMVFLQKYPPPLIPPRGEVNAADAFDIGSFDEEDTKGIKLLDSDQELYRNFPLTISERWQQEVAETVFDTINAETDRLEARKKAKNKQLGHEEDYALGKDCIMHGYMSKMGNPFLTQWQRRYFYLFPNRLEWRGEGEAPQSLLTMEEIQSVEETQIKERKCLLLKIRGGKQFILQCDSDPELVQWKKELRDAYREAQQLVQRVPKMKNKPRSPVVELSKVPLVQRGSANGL
As to `COc1ccc(Nc2ncnc3sc(C)cc23)cc1`, the inhibition of aptamer binding is 0% (inactive). As to `CC[C@@H](C)[C@@H]1CN([C@@H](C)CN2CCC[C@H]2CN2C(N)=NC[C@H]2C(C)C)C(=N)N1CCc1ccc(Cl)c(Cl)c1`, the inhibition of aptamer binding is 0% (inactive).

`CCOc1cc(NC(=S)NCc2ccco2)c(OCC)cc1NC(=O)c1ccco1`: the inhibition of aptamer binding was 0% (inactive). On to `O=C(NC(=O)c1cc(OCC(F)(F)F)ccc1OCC(F)(F)F)Nc1ccccc1`, for which the inhibition of aptamer binding was 98% (active). For `Cc1ccc(C(CNC(=O)Nc2cccc(C)c2)N2CCN(C)CC2)cc1` (configuration not stated), the inhibition of aptamer binding was 53% (active). For `CC(=O)c1ccc(OCC(O)CN2CCN(S(=O)(=O)c3cccc(Br)c3)CC2)cc1` (configuration not stated), the inhibition of aptamer binding is 88% (active). Then `O=C(CCC(=O)N/N=C/c1ccc(Br)o1)N/N=C/c1ccc(Br)o1`, with 13% (inactive); and `CCOc1ccc(S(=O)(=O)Nc2cccc(C(=O)NCC3(N4CCCCC4)CCCCC3)c2)cc1`, with 0% (inactive). Turning to `COc1ccc(C2CC(c3ccc([N+](=O)[O-])cc3)=NN2C(C)=O)cc1` (configuration not stated), the inhibition of aptamer binding is 0% (inactive). Consider `CN(C(=O)CC(NC(=O)c1ccccc1)(c1ccccc1)c1ccccc1)c1ccccc1`, for which the inhibition of aptamer binding is 1% (inactive). On to `CN1C(=O)CC(N2CCN(c3ccccn3)CC2)C1=O` (configuration not stated), for which the inhibition of aptamer binding was 1% (inactive). Then `Cc1ccccc1-c1nnn(CC(=O)c2ccc(S(=O)(=O)N3CCCC3)cc2)n1`, with 47% (active). With `Cc1nn2cc(-c3ccc(Cl)cc3)cnc2c1Br`, the inhibition of aptamer binding is 4% (inactive). For `O=C(c1cccc(S(=O)(=O)N2CCCC2)c1)N(Cc1ccco1)C1CCS(=O)(=O)C1` (configuration not stated) the value was 4% (inactive); for `Cc1ccc(NN=Nc2nc3c([nH]2)c(=O)n(C)c(=O)n3C)cc1`, 0% (inactive). For `CC(=O)Nc1cccc(C(=O)OCC(=O)c2ccc3c(c2)OCO3)c1`, the inhibition of aptamer binding was 0% (inactive). For `O=C(NCc1ccccc1)[C@H]1C[C@@H]1[C@H](NP(=O)(c1ccccc1)c1ccccc1)c1ccccc1`, the inhibition of aptamer binding was 0% (inactive). Consider `COc1ccc(OC)c(CNC(=O)Cn2nc(C)c3c(C)n(-c4ccc(C)cc4)nc3c2=O)c1`, for which the inhibition of aptamer binding was 0% (inactive).

`CC(C)CN(C(=O)c1cccc(S(=O)(=O)N2CCCCC2)c1)C1CCS(=O)(=O)C1` (configuration not stated): the inhibition of aptamer binding was 92% (active). For `Cc1cccc(NC(=S)NCc2ccc3[nH]c4c(c3c2)CCCC4)c1`, the inhibition of aptamer binding was 0% (inactive). In the case of `CCOC(=O)c1cc(-c2nnc(-c3cc(OC)c(OC)c(OC)c3)o2)c(C)nc1C`, the inhibition of aptamer binding was 1% (inactive). As for `CN(CC(=O)N1CCN(c2ccccc2)CC1)S(=O)(=O)c1cccs1`, the inhibition of aptamer binding is 0% (inactive). Take `CCOC(=O)C1CCCN(Cc2nc(N)nc(Nc3ccc(C)cc3)n2)C1` (configuration not stated): the inhibition of aptamer binding was 60% (active). For `COc1ccc(S(=O)(=O)NCC(c2ccc(C)cc2)N2CCN(C)CC2)cc1OC` (configuration not stated) the value was 0% (inactive). In the case of `CCn1nc(NC(=O)c2ccco2)c2cc3ccc(C)cc3nc21`, the inhibition of aptamer binding is 0% (inactive). As for `CCCCn1c(N)c(N(CCC(C)C)C(=O)c2ccc(COc3ccccc3)o2)c(=O)[nH]c1=O`, the inhibition of aptamer binding is 1% (inactive). Regarding `COC(=O)c1ccc(S(=O)(=O)NCc2ccccc2)n1C`, the inhibition of aptamer binding is 2% (inactive).
